Measured values reported in the supplement of paper PMC9023506.
Counter-ions that a name gives are not always drawn.

tested on: Danio rerio larvae (5 dpf); assay: optomotor response to green moving lines, difference vs DMSO (percentage points (treated minus DMSO)); higher = more of the behaviour than the DMSO vehicle control; conditions: 10 µM; exposure time: 3 h pre-incubation + 3 h imaging
Description: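 5-dpf wild-type zebrafish larvae were imaged in 96-well plates. They were treated with 190 Tocris FDA-approved drugs at 10 µM (1 µl/ml DMSO) for 3 h before and 3 h during imaging at 28.5 °C, 48 larvae per drug. Automated image analysis gave % time moving and optomotor responses. Values are drug group mean minus DMSO vehicle mean (n=844), in percentage points, for 10 behaviours.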

Row | SMILES | optomotor response to green moving lines
1 | CN1CC[C@@H](NC(=O)Nc2ccc(C#N)cc2)C[C@@H]1c1nc2ccccc2[nH]1 | -5.63
2 | CN(CCOc1ccc(NS(C)(=O)=O)cc1)CCc1ccc(NS(C)(=O)=O)cc1 [Dofetilide] | 0.112
3 | CC#C[C@]1(O)CC[C@H]2[C@@H]3CCC4=CC(=O)CCC4=C3[C@@H](c3ccc(N(C)C)cc3)C[C@@]21C [Mifepristone] | 11
4 | CO[C@H]1/C=C/O[C@@]2(C)Oc3c(C)c(O)c4c(O)c(c5c(nc6cc(C)ccn65)c4c3C2=O)NC(=O)/C(C)=C\C=C\[C@H](C)[C@H](O)[C@@H](C)[C@@H](O)[C@@H](C)[C@H](OC(C)=O)[C@@H]1C [Rifaximin] | 0.563
5 | CC(C)(C(=O)c1cccnc1)c1cccnc1 [Metyrapone] | -5.18
6 | Nc1nc2[nH]cc(CCc3ccc(C(=O)N[C@@H](CCC(=O)O)C(=O)O)cc3)c2c(=O)[nH]1 [Pemetrexed] | 8.22
7 | COc1cc(Nc2c(C#N)cnc3cc(OCCCN4CCN(C)CC4)c(OC)cc23)c(Cl)cc1Cl [Bosutinib] | 2.65
8 | O=C(O[C@@H]1C[C@@H]2C[C@H]3C[C@H](C1)N2CC3=O)c1c[nH]c2ccccc12 [Dolasetron mesylate] | -11.6
9 | CC(C)c1nc(CN(C)C(=O)N[C@H](C(=O)N[C@@H](Cc2ccccc2)C[C@H](O)[C@H](Cc2ccccc2)NC(=O)OCc2cncs2)C(C)C)cs1 [Ritonavir] | -6.36
10 | COCCCOc1cc(C[C@@H](C[C@H](N)[C@@H](O)C[C@H](C(=O)NCC(C)(C)C(N)=O)C(C)C)C(C)C)ccc1OC [Aliskiren hemifumarate] | -4.53
11 | Cc1nc(Nc2ncc(C(=O)Nc3c(C)cccc3Cl)s2)cc(N2CCN(CCO)CC2)n1 [Dasatinib] | -4.87
12 | CNC(=O)c1cc(Oc2ccc(NC(=O)Nc3ccc(Cl)c(C(F)(F)F)c3)cc2)ccn1 [Sorafenib] | -2.72
13 | CCOc1cc(CC(=O)N[C@@H](CC(C)C)c2ccccc2N2CCCCC2)ccc1C(=O)O [Repaglinide] | 4.27
14 | CN[C@H]1CC[C@@H](c2ccc(Cl)c(Cl)c2)c2ccccc21 [Sertraline hydrochloride] | -6.64
15 | NS(=O)(=O)c1cc(C(=O)O)c(NCc2ccco2)cc1Cl [Furosemide] | -6.99
16 | Cc1cccc(CN2CCN(C(c3ccccc3)c3ccc(Cl)cc3)CC2)c1 (stereo not given) [Meclizine dihydrochloride] | -8.55
17 | Cc1ccc(N(CC2=NCCN2)c2cccc(O)c2)cc1 [Phentolamine Mesylate] | 5.31
18 | CC1=Nc2ccc(Cl)cc2S(=O)(=O)N1 [Diazoxide] | 7.27
19 | COc1cc([C@@H]2c3cc4c(cc3[C@@H](O[C@@H]3O[C@@H]5CO[C@@H](C)O[C@H]5[C@H](O)[C@H]3O)[C@H]3COC(=O)[C@H]23)OCO4)cc(OC)c1O [Etoposide] | -0.812
20 | CC(C)c1ccc2oc3nc(N)c(C(=O)O)cc3c(=O)c2c1 [Amlexanox] | -0.74

Row | SMILES | optomotor response to green moving lines
21 | Clc1ccc(COC(Cn2ccnc2)c2ccc(Cl)cc2Cl)c(Cl)c1 (stereo not given) [Miconazole nitrate] | -5.21
22 | CC(=O)Oc1cc2c(s1)CCN(C(C(=O)C1CC1)c1ccccc1F)C2 (stereo not given) [Prasugrel] | -2.39
23 | COc1cccc2c1C(=O)c1c(O)c3c(c(O)c1C2=O)C[C@@](O)(C(=O)CO)C[C@@H]3O[C@H]1C[C@H](N)[C@H](O)[C@H](C)O1 [Doxorubicin hydrochloride] | -8.47
24 | CC(c1cc2ccccc2s1)N(O)C(N)=O (stereo not given) [Zileuton] | -11.3
25 | COc1c(C)c2c(c(O)c1C/C=C(\C)CCC(=O)OCCN1CCOCC1)C(=O)OC2 [Mycophenolate mofetil] | 4.99
26 | O=C(O)c1cc(/N=N/c2ccc(S(=O)(=O)Nc3ccccn3)cc2)ccc1O [Sulfasalazine] | 0.416
27 | CNS(=O)(=O)Cc1ccc2[nH]cc(CCN(C)C)c2c1 [Sumatriptan succinate] | 3.74
28 | Clc1ccccc1C(c1ccccc1)(c1ccccc1)n1ccnc1 [Clotrimazole] | -19.6
29 | CC[C@H]1OC(=O)[C@H](C)[C@@H](O[C@H]2C[C@@](C)(OC)[C@@H](O)[C@H](C)O2)[C@H](C)[C@@H](O[C@@H]2O[C@H](C)C[C@H](N(C)C)[C@H]2O)[C@](C)(O)C[C@@H](C)CN(C)[C@H](C)[C@@H](O)[C@]1(C)O [Azithromycin] | -4.27
30 | CC/C(=C(\c1ccccc1)c1ccc(OCCN(C)C)cc1)c1ccccc1 [Tamoxifen citrate] | -10
31 | COc1ccccc1OCCNCC(O)COc1cccc2[nH]c3ccccc3c12 (stereo not given) [Carvedilol] | -14.2
32 | C[C@]12CCC(=O)C=C1CC[C@@H]1[C@@H]2[C@@H](O)C[C@@]2(C)[C@H]1CC[C@]2(O)C(=O)CO [Hydrocortisone] | 10.5
33 | CC(C)(C#N)c1cc(Cn2cncn2)cc(C(C)(C)C#N)c1 [Anastrozole] | -2.71
34 | OCCN(CCO)c1nc(N2CCCCC2)c2nc(N(CCO)CCO)nc(N3CCCCC3)c2n1 [Dipyridamole] | 5.01
35 | CCOC(=O)[C@H](CCc1ccccc1)N[C@H]1CCc2ccccc2N(CC(=O)O)C1=O [Benazepril hydrochloride] | 11.6
36 | CCC(=O)O[C@]1(C(=O)SCF)[C@H](C)C[C@H]2[C@@H]3C[C@H](F)C4=CC(=O)C=C[C@]4(C)[C@@]3(F)[C@@H](O)C[C@@]21C [Fluticasone propionate] | 2.35
37 | Cc1cc(C2CCCCC2)n(O)c(=O)c1 [Ciclopirox] | -5.97
38 | CN(C)CC/C=C1/c2ccccc2COc2ccc(CC(=O)O)cc21 [Olopatadine hydrochloride] | 5.77
39 | CCc1nc(N)nc(N)c1-c1ccc(Cl)cc1 [Pyrimethamine] | 6.72
40 | COc1cc2nc(N3CCN(C(=O)C4COc5ccccc5O4)CC3)nc(N)c2cc1OC (stereo not given) [Doxazosin mesylate] | -8.3
